Screening results from PubChem BioAssay.
Hits are enriched below; roughly 1.8% of the tested compounds scored in any of these assays.
p53ts 39C tox = p53ts cell cytotoxicity, nonpermissive temperature; H1299-p53A138V viability at 39C, ATP luminescence, 24 h; Potency, µM (top dose mostly 46.1 µM), for inactives: at the highest dose activity change, negative = cell killing, most hits filed as cytotoxic; hit rate 1.5% among 130,000; AID 902; note: % is set by controls: 0 for no effect and ±100 for the full control effect; nearly all actives have a fitted effect of over 55% in size
p53ts 32C tox = p53ts cell cytotoxicity, permissive temperature; H1299-p53A138V at 32C, ATP luminescence viability, 24 h; Potency, µM (series often up to 46.1 µM), for the others: at the highest dose activity change, negative = cytotoxicity, most hits filed as cytotoxic; hit rate 0.93% among 130,000;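 note: 0% = DMSO and -100% = full killing by reference compound; nearly all actives have a fitted effect of over 55% in size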
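Cells: H1299 p53ts (A138V), 600/well, pre-incubated 16–30 h at 37C. Cpd up to 46 uM, 24 h, 32C. Readout: ATPlite luminescence, 20 min RT. Normalization: DMSO vs tamoxifen 100 uM. AC50 by Hill equation.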
IkB sig inh = IkB pathway inhibition in ABC-DLBCL cells. Potency, µM (doses to about 57.1 µM), for the others: top-dose IkBa stabilization activation. AID 445. ABC-DLBCL IkBa-CBG/CBR dual luciferase ratio, 4 h; response scale: scaled: untreated 0%, proteasome inhibitor 100%. hit rate 0.04% among 110,000; active = well fitted curve in the direction sought with a large enough effect in the signal ratio, not every such curve was filed as active; inconclusive = small, poorly fitted or top-dose-only effect, or a change in a side signal; the % refers to the signal ratio;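 note: the direction sought is a rising ratio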
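In this assay, an IκBα–CBG68 fusion accumulates when IKK-driven degradation is blocked; native CBR normalizes for cell number. OCI-Ly3 cells were treated 4 h with compound and doxycycline, then green and red light read after Chroma-Glo addition.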
Imprint erasure = induces erasure of genomic imprints in mouse ES cells | mouse ES Peg3-LacZ reporter, beta-gal luminescence, 40 h | Potency, µM (titrated, usually from 60.7 µM), inactives show top-dose activity change, positive = activation, most hits filed as activators | hit rate 0.02% among 110,000 | AID 1948
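Imprint erasure is scored as LacZ activity from the silenced maternal Peg3 allele in feeder-free female ES cells cultured 40 h with LIF. Luminescence is normalized to in-plate negative controls and fitted to the Hill equation.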
The depositor's hits bear a star; ? = inconclusive; · = no result shown; [ ] = remark or other dose. Unless noted, calls come from the whole dose curve; as a rule, active = well fitted curve in the direction sought with a large enough effect; inconclusive = small, poorly fitted or top-dose-only effect, or another doubt; inactive = no such curve, though single readings can be large; an effect the other way counts as inactive or inconclusive. Potency is the fitted concentration of half-maximal effect.

SMILES	p53ts 39C tox	p53ts 32C tox	IkB sig inh	Imprint erasure
CC(C)OCc1cc(CN2CCN(c3cccc(C(F)(F)F)c3)CC2)c(O)c2ncccc12	16µM*	-18%	11%	-30%[10.9 µM]
COc1ccccc1CNC(=O)CCn1nc(C)c2c(C)n(-c3ccccc3)nc2c1=O	3%	7%	2%	27%[10.9 µM]
COc1cc2cc3c4c(cc(OC)c(OC)c4c2cc1OC)CCN3C	32µM*	32µM*	3%[11.4 µM]	-47%
COc1cccc(-n2c(=O)c3sc4ccccc4c3n(CC(=O)Nc3ccccc3C)c2=O)c1	1%	-12%	7%	-8%[10.9 µM]
Cc1cc(N)n2ncc(-c3cccc(Br)c3)c2n1	-4%	0%	3%	-12%
Cc1cccc(C(=O)Oc2c(Sc3ccccc3)c(C)nn2C(C)(C)C)c1	21%	8%	1%	-5%[10.9 µM]
COc1cccc(NC(=O)c2oc3ccccc3c2NC(=O)c2ccc(OC(C)C)cc2)c1	10µM*	?	1%	-16%[10.9 µM]
COc1cccc(NC(=O)c2oc3ccccc3c2NC(=O)c2ccc3c(c2)OCO3)c1	10µM*	10µM*	3%	-3%
CC(=O)c1cnc2c(-c3ccc(Cl)cc3)c(C)nn2c1C	6%	-17%	·	·
CCCCCCCNS(=O)(=O)c1cccc2c(Cl)cccc12	?	-29%	?	-23%
